Results as given in PubChem BioAssay AID652104 (National Center for Advancing Translational Sciences (NCATS), 2013).
Out of some 410,000 compounds screened, about 7,200 (1.8%) were called active. Entries that show only a call come without a potency. Inconclusive results (about 7%) are left out. For the sample, actives were picked, then their nearest neighbours and some compounds at random. Values without a mark were called inactive. Calls come from the whole dose curve; as a rule, active = well fitted activation curve with a large enough effect; inconclusive = small, poorly fitted or top-dose-only effect, or another doubt; inactive = no such curve, though single readings can be large or run the other way.

Assay: qHTS of TDP-43 Inhibitors; note: nearly all actives have a fitted effect of over 50% in size
Conditions: TDP-43 expressing yeast growth rescue, BacTiter-Glo, 24 h; series mostly up to 46.1 µM
Procedure, shortened: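 Cell-based yeast growth screen: TDP-43 expression induced in galactose, inoculum OD600=0.02 after raffinose pregrowth to mid-log. Read-out BacTiter-Glo luminescence at 24 hr, 30 deg C; inhibition of toxicity seen as signal increase.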
Potency is the fitted concentration of half-maximal effect.

| Compound | Potency | growth rescue (activation) |
| --- | --- | --- |
| CCOC(=O)c1ccc(NC(=O)CC2C(=O)N(c3ccccc3)C(=O)N2Cc2cccs2)cc1 (stereo unspecified) | inactive |  |
| Cc1cc(Cl)ccc1OCc1nc(-c2ccncc2)no1 | 20 µM (active) |  |
| CCOc1ccc(C2=CC(c3ccccc3)n3ncnc3N2)cc1 (stereo unspecified) | 17.8 µM (active) |  |
| CCCCNC(=O)c1ccc2c(c1)NC(=O)C(C(C)C)N2 (stereo unspecified) | inactive |  |
| O=C(NC1CCN(Cc2ccccc2)CC1)c1ccc(Cn2c(=O)c3ccccc3n(Cc3cccc(F)c3)c2=O)cc1 | inactive |  |
| COc1cc(F)ccc1-c1cc(C(=O)NCC2CCCCC2)[nH]n1 | 25.1 µM (active) |  |
| COc1ccccc1N1CCN(CCCCOc2ccc(F)cc2)CC1 | inactive |  |
| COc1ccc(-c2ccc(CCC(=O)O)n2-c2ccc(O)cc2)cc1 |  | -16.9% [at 9.22 µM] |
| Cc1cc2nc(-c3ccco3)c(Cc3cccc(F)c3)n2c(C)c1Br | 3.16 µM (active) |  |
| Cc1ccc(CNS(=O)(=O)c2ccc3c(c2)N(C)CCO3)cc1 | 15.8 µM (active) |  |
| COc1cccc(CNC(=O)C(=O)NCC(c2cccs2)S(=O)(=O)c2ccccc2)c1 (stereo unspecified) | inactive |  |
| Cc1ccc(-n2ncc3c(Nc4cccc(C(=O)O)c4)ncnc32)cc1 | inactive |  |
| CC(Sc1oc(-c2ccco2)nc1S(=O)(=O)c1ccc(Br)cc1)c1ccccc1 (stereo unspecified) | inactive |  |
| CCOC(=O)c1cc(NC(=O)c2ccc(F)cc2)c(=O)n2c1oc1ccccc12 | inactive |  |
| CN(C)NC(=O)c1csnc1-c1c(Cl)cccc1Cl | inactive |  |
| CCOc1ccc(C(=O)/C=C/c2cn(CC(O)CN3CCCCCC3)c3ccccc23)cc1 (stereo unspecified) | inactive |  |
| NC(=O)C1CCN(C(=O)c2ccc(F)c(S(=O)(=O)N3CCOCC3)c2)CC1 | inactive |  |
| Cc1cccc(NC(=O)c2nc(S(=O)(=O)Cc3ccccc3)ncc2Cl)c1 | 7.08 µM (active) |  |
| COCCNc1cc(-c2ccccc2)nc2cc(-c3cccc(F)c3)nn12 | 3.16 µM (active) |  |
| Cc1ccc2c(=O)cc(C(=O)Nc3sc4c(c3C(=O)NCc3cccnc3)CCCC4)oc2c1 | inactive |  |
| O=C1C=C(c2cccc(Br)c2)C[C@@H](c2ccc(F)cc2)C1 | 20 µM (active) |  |
| CCOC(=O)CSc1ncc(-c2cccc(Cl)c2)cn1 | inactive |  |
| COc1ccc(NC(=O)c2ccc3nc(CCc4ccccc4)oc3c2)c(OC)c1 | inactive |  |
| Cc1cccc(-n2ncc(C(=O)N3CCC(C)CC3)c2C2CCN(C(=O)OC(C)(C)C)CC2)c1 | inactive |  |
| CCCCn1c(=S)[nH]c2ccccc2c1=O | 14.1 µM (active) |  |
| COc1ccccc1CN1CCC(CNC(=O)c2cnn(-c3ccccc3Cl)c2C2CCN(C(=O)OC(C)(C)C)CC2)CC1 | inactive |  |

| Compound | Potency | growth rescue (activation) |
| --- | --- | --- |
| Cc1cccc(NC(=O)N2CCN(C)c3ncccc32)c1C | inactive |  |
| CC1CCCN(Cc2c(O)ccc3c(=O)c(Oc4ccc(C(C)(C)C)cc4)c(C(F)(F)F)oc23)C1 (stereo unspecified) | inactive |  |
| Cc1ccccc1NC(=O)CN1C(=O)C(C)(C)c2ccccc21 | inactive |  |
| S=C(Nc1cccc(Br)c1)N1CCn2cccc2C1c1cccnc1 (stereo unspecified) | inactive |  |
| COC(=O)c1c(NC(=O)c2cc(=O)c3c(C)cc(C)cc3o2)sc2c1CCCC2 | inactive |  |
| CN(C(=O)CSc1nnc(NC(=O)Nc2ccccc2)s1)c1ccccc1 | inactive |  |
| NNC(=O)CSc1nnc(-c2ccccc2)n1-c1ccccc1 | inactive |  |
| O=C(Nc1ccc2nc(SCC(=O)N3CCCc4ccccc43)sc2c1)c1ccc(F)cc1 | inactive |  |
| COc1ccc(-c2nnc(SCC(=O)Nc3ccc(C(C)C)cc3)nc2-c2ccc(OC)c(OC)c2)cc1OC | inactive |  |
| CC(C)(CNC(=O)Cc1ccc(Cl)cc1Cl)N1CCOCC1 | inactive |  |
| CC1Cc2ccccc2N1C(=O)Cn1cnc2ccccc2c1=O (stereo unspecified) | inactive |  |
| COc1ccc2oc(-c3ccc(C)c(NC(=O)c4sc5ccccc5c4Cl)c3)nc2c1 | inactive |  |
| CCc1cccc(-n2nnc(-c3nsc(NC(=O)c4ccc(C)cc4)n3)c2C)c1 | inactive |  |
| O=S(=O)(Cc1ccc(Cl)cc1Cl)c1ccc(Cl)cc1 | inactive |  |
| CCc1ccc(NC(=O)c2cnc3c(-c4ccccc4)c(C)nn3c2C)cc1 | inactive |  |
| CCOc1ccc(-c2nonc2NC(=O)c2oc3ccc(CC)cc3c2C)cc1 | inactive |  |
| COc1ccc([C@H]2CC(=O)C=C(c3ccc(CO)cc3)C2)cc1 | inactive |  |
| CCOC(=O)N1CCC(NC(=O)c2cnn(-c3cccc(C)c3)c2C2CCN(C(=O)OC(C)(C)C)CC2)CC1 | inactive |  |
| CCC(=O)c1cc(F)ccc1OCC(=O)Nc1ccc2c(c1)OCCO2 | inactive |  |
| Cc1ccc(-c2nc(CS(=O)(=O)CC(=O)NCc3ccccc3Cl)c(C)o2)cc1 | inactive |  |
| COc1ccc(CCNS(=O)(=O)c2cccc([N+](=O)[O-])c2)cc1 |  | -3.92% [at 1.82 µM] |
| COc1ccc([C@H]2CC(=O)C=C(/C=C/c3ccc(Cl)cc3)C2)cc1 | inactive |  |
| CCNS(=O)(=O)c1cc(-c2nnc(Nc3cccc(C(F)(F)F)c3)c3ccccc23)ccc1C | inactive |  |
| COC(=O)c1ccc2nc(C3CCCCC3)c(Cc3cccc(F)c3)n2c1 | inactive |  |
| Cc1ccc(NC(=O)C2CC(c3ccc(F)cc3)=NO2)cc1 (stereo unspecified) | inactive |  |
| CCN(CC)S(=O)(=O)c1ccc2c(c1)N(CC(=O)NCc1ccccc1)C(=O)CS2 | inactive |  |

| Compound | Potency | growth rescue (activation) |
| --- | --- | --- |
| Cc1ccc(C)c(N2CCN(C(=O)C3CCC(CNS(=O)(=O)c4cccs4)CC3)CC2)c1 (stereo unspecified) | inactive |  |
| O=[N+]([O-])c1ccc2oc(-c3cccc(O)c3)nc2c1 | 7.94 µM (active) |  |
| CCc1ccccc1NC(=O)c1sc2nc3c(cc2c1N)CN(Cc1ccccc1)CC3 | inactive |  |
| Brc1ccc(Nc2c3c(nc4ncnn24)CCC3)cc1 | 12.6 µM (active) |  |
| Cc1ccc(C(=O)OCC(=O)NC2CCCCCCC2)cc1C | inactive |  |
| COc1ccc(CC(=O)NCCc2sc3nc(-c4ccc(OC)cc4)nn3c2C)cc1 | inactive |  |
| CC(C)(C)Cc1c(C2CCCCC2)nc2ccc(Br)cn12 | 28.2 µM (active) |  |
| CC(C)c1ccc(NC(=O)Cn2nnc(C(=O)NCCc3ccccc3)c2N)cc1 | inactive |  |
| CCN1CCN(Cc2c(O)ccc3oc(C)c(C(=O)Nc4ccc(C)cc4C)c23)CC1 | inactive |  |
| Cc1ccc(NC(=O)Cn2c(=O)n(-c3ccccc3)c(=O)c3c4c(sc32)CCCC4)cc1 | inactive |  |
| CCOC(=O)c1c(S(=O)(=O)N2CCCC(C(=O)NCc3cccc(C)c3)C2)c(C)n(C)c1C (stereo unspecified) | inactive |  |
| CC(C)c1ccc(NC(=O)C2CCN(c3nc(-c4ccc(C(C)C)cc4)no3)CC2)cc1 | inactive |  |
| Cc1cc(C)cc(-n2c(SCC(=O)NCC3CCCO3)nc3c([nH]c4ccccc43)c2=O)c1 (stereo unspecified) | inactive |  |
| Nc1c(-c2cccc(Cl)c2)cnn1-c1cccc([N+](=O)[O-])c1 | 10 µM (active) |  |
| Cc1ccc(-n2c(Cc3cccs3)nnc2SCC(=O)OC(C)C)cc1 | inactive |  |
| CCCCOc1ccc(NC(=O)c2cc3c(n(-c4ccc(Cl)cc4)c2=O)CCCC3=O)cc1 | inactive |  |
| O=C(c1c(F)cccc1Cl)N1CCN(S(=O)(=O)c2ccc3c(c2)OCCCO3)CC1 | 14.1 µM (active) |  |
| CC(C)(C)N(Cc1ccccc1)C(=O)c1ccncc1 | inactive |  |
| Cc1ccccc1C(=O)OC1OC(=O)C(Cl)=C1Nc1ccccc1 (stereo unspecified) | 22.4 µM (active) |  |
| CCC(=O)Nc1cccc(-c2nc3cc(C)ccc3o2)c1 | 14.1 µM (active) |  |
| CCc1ccccc1N1CC(c2nc3ccccc3n2CCCCOc2ccccc2)CC1=O (stereo unspecified) | inactive |  |
| CCC(=O)N1CCc2cc(S(=O)(=O)NC(C(=O)Nc3ccc(C(C)=O)cc3)C(C)C)ccc21 (stereo unspecified) | inactive |  |
| COc1ccccc1-c1cc(C(F)(F)F)nc(S(=O)(=O)CCCC(=O)Nc2cc(C)ccc2O)n1 | inactive |  |
| CCOc1ccc(C(=O)N2CCN(CCc3ccccn3)CC2)cc1 | inactive |  |
| CCOC(=O)C1C(=O)C=C(c2ccc(OC)cc2)CC1c1ccco1 (stereo unspecified) | 11.2 µM (active) |  |
| CC(=O)Nc1ccc(NC(=O)CSc2nnnn2-c2ccccc2F)cc1 | inactive |  |

| Compound | Potency | growth rescue (activation) |
| --- | --- | --- |
| O=C(Cn1c(=O)n(Cc2cccs2)c(=O)c2cccnc21)Nc1ccc(F)cc1 | inactive |  |
| CC1Cc2nc(SCC(=O)Nc3ccccc3F)n(C)c(=O)c2S1 (stereo unspecified) | inactive |  |
| CCOc1ccc(OCCSc2nc3ccccc3n2CC(=O)O)cc1 | inactive |  |
| O=C(N/N=C\c1cc(Br)c(Br)o1)C1COc2ccccc2O1 (stereo unspecified) | 11.2 µM (active) |  |
| O=C(CC(NCc1cccnc1)C(=O)O)Nc1ccc(O)cc1 (stereo unspecified) | inactive |  |
| COc1ccc(CCN2C(=O)N(c3cccc(OC)c3)C(=O)C2CC(=O)Nc2ccccc2)cc1 (stereo unspecified) | inactive |  |
| CN(Cc1ccccc1)c1ccc(-c2nc(-c3ccccc3)no2)cc1[N+](=O)[O-] | inactive |  |
| COc1nc(N=C(N)N)nc2c(C)cccc12 | inactive |  |
| O=C(NC1CC(=O)N(c2ccc(F)cc2)C1)c1ccc(S(=O)(=O)N2CCCC2)cc1 (stereo unspecified) | inactive |  |
| CCn1nccc1C(=O)Nc1ccc(Cl)c(Cl)c1 | 17.8 µM (active) |  |
| CC(O)c1nc2ccccc2n1Cc1ccc([N+](=O)[O-])cc1 (stereo unspecified) | inactive |  |
| CC(C)Cc1ccc(-c2cc3nc(NCc4cccc(Cl)c4)ccn3n2)cc1 | inactive |  |
| CCCCOC(=O)/C(C#N)=C/c1ccc(-c2cccc(C(F)(F)F)c2)o1 | inactive |  |
| COCCNc1ncnc2c1c(-c1ccccc1)cn2-c1ccc(C)c(Cl)c1 | 12.6 µM (active) |  |
| COc1ccccc1N1CCN(/N=C\C(Br)=C\c2ccccc2)CC1 | 11.2 µM (active) |  |
| CCCCS(=O)(=O)c1oc(-c2cccs2)nc1S(=O)(=O)c1ccccc1 | inactive |  |
| CC(C)Cn1cnc2c(SCc3ccc(Cl)cc3)nc(N)nc21 | inactive |  |
| Cc1nn(-c2ccccc2)c(-n2cccc2)c1C(=O)O | inactive |  |
| COc1ccccc1NC(=O)c1cc(C2CC2)nc2c1c(C)nn2-c1ccc(C)cc1 |  | 0% [at 9.22 µM] |
| COc1cccc(C(O)c2nc3ccccc3n2C)c1 (stereo unspecified) | inactive |  |
| O=C(c1ccc(Cl)cc1)n1nc(-c2cccnc2)nc1NCc1ccc(F)cc1 | inactive |  |
| Cc1oc(-c2ccccc2)nc1Cn1c(SCc2cccc(C(F)(F)F)c2)nc2cccnc21 | 20 µM (active) |  |
| Cc1ccccc1-c1csc(C(O)c2cccc(Cl)c2)n1 (stereo unspecified) | inactive |  |
